From PubChem BioAssay AID743365 (National Center for Advancing Translational Sciences (NCATS), 2014)

Experiment: qHTS profiling of inhibitors of Plasmodium falciparum (DD2) proliferation (acoustic dispense)
Conditions: P. falciparum Dd2 in erythrocytes, SYBR Green DNA, 72 h; at 49.8 µM (top of the series) unless noted

Row | Structure (SMILES) | parasite growth, lower = inhibition
1 | CN(C(=O)OC(C)(C)C)[C@@H](Cc1ccc(O[S+](=O)([O-])c2cccc3cnccc23)cc1)C(=O)N1CCN(C(=O)OCc2ccccc2)CC1 | -0.325%
2 | Nc1ccc(-c2ccc3ncc4ccc(=O)n(-c5cccc(C(F)(F)F)c5)c4c3c2)cn1 | -0.538%
3 | Cc1cnc(Nc2ccc(CN3CCOCC3)cc2)nc1Nc1cccc(S(=O)(=O)NC(C)(C)C)c1 | 0.192%
4 | CCCC[C@@H]1C[C@@H](C(=O)NC([C@H](C)Cl)[C@H]2O[C@H](S)[C@H](O)[C@@H](O)[C@@H]2O)N(C)C1 (stereo partly specified) | 20.5%
5 | CCN[C@H]1C[C@H](C)S(=O)(=O)c2sc(S(N)(=O)=O)cc21 | 0.306%
6 | COc1ccc2nc3cc(Cl)ccc3c(Nc3cc(CN4CCCC4)c(O)c(CN4CCCC4)c3)c2n1 | 0.653%
7 | CC[C@@]1(O)C[C@H](O[C@H]2C[C@H](N(C)C)[C@H](O[C@H]3C[C@H](O)[C@H](O[C@H]4CCC(=O)[C@H](C)O4)[C@H](C)O3)[C@H](C)O2)c2c(cc3c(c2O)C(=O)c2c(O)cccc2C3=O)[C@@H]1C(=O)OC | -1.21%
8 | COc1ccc(-c2ccc3ncc4c(c3c2)n(-c2ccc(N3CCNCC3)c(C(F)(F)F)c2)c(=O)n4C)cn1 | 2.81%
9 | C[C@H]1[C@@H](OC(=O)CCC(=O)O)O[C@@H]2O[C@@]3(C)CC[C@@H]4[C@H](C)CC[C@@H]1[C@@]24OO3 | -0.775%
10 | O=C(Nc1ccc([N+](=O)[O-])cc1Cl)c1cc(Cl)ccc1O | 87.9%
11 | C1CCC(C(CC2CCCCN2)C2CCCCC2)CC1 (stereo unspecified) | 0.0319%
12 | CC[C@H]1OC(=O)[C@H](C)C(=O)[C@H](C)[C@@H](O[C@H]2O[C@H](C)C[C@H](N(C)C)[C@@H]2O)[C@](C)(OC)C[C@@H](C)C(=O)[C@H](C)[C@H]2N(CCCCn3cnc(-c4cccnc4)c3)C(=O)O[C@]12C | 4.52%
13 | CN(Cc1cnc2nc(N)nc(N)c2n1)c1ccc(C(=O)N[C@@H](CCC(=O)O)C(=O)O)cc1 | -0.378%
14 | O=C1c2c(O)ccc(O)c2C(=O)c2c(NCCNCCO)ccc(NCCNCCO)c21 | -3.56%
15 | COCCn1c2c([n+](Cc3cnccn3)c1C)C(=O)c1ccccc1C2=O | -0.378%
16 | CC(=NNC(=S)N1CCC1)c1ccccn1 | -0.523%
17 | O=C1C(=O)c2ccccc2C(O)=C1C1CCC(c2ccc(Cl)cc2)CC1 (stereo unspecified) | 3.04%
18 | COC(=O)c1ccc2c(C(=Nc3ccc(N(C)C(=O)CN4CCN(C)CC4)cc3)c3ccccc3)c(O)[nH]c2c1 | 14.8%
19 | CC(Sc1nc2ccccc2[nH]1)C(=O)NN=Cc1cc(Br)ccc1O (stereo unspecified) | 99.5% [at 4.15 µM]
20 | Cc1nc2c(C#N)cccc2n1-c1ccc(C(=O)NC2CC2)s1 | 2.19%
21 | Cc1cn[nH]c1 | 23.6%
